Measured values taken from PubChem BioAssay AID2501 (Southern Research Specialized Biocontainment Screening …, 2010).
The whole screen tested about 2,200 compounds, of which about 1,200 (55%) were called active. So high a share suggests a set chosen from earlier hits. The list shows a part of the results. Unmarked numbers belong to inactive results. Cut-off not given; nearly all actives show IC50 up to about 92 µM.

Experiment: counter assay for TAg ATPase ADP read-out – biochemical, ADP-Hunter, fluorescence, counter-screen (AID 2501);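 further: purified T antigen ATPase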;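 on inhibition: 0% = enzyme with vehicle and 100% = reference inhibitor wells; higher means more inhibition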
Details: series mostly up to 100 µM
In the case of `CCOC(=O)C1CCCN(C(=O)Cn2sc3nc(C)cc(C)c3c2=O)C1` (stereo not given), the IC50 is reported as “inactive”.
In the case of `Oc1ccc(/C=N/NC(=S)NCCN2CCOCC2)c(O)c1`, the IC50 is reported as 4.25 µM (active).
In the case of `Cc1ccc(S(=O)(=O)n2nc(OC(=O)c3ccccc3C)cc2N)cc1`, the IC50 is reported as “inactive”.
In the case of `CC(Nc1ccc(N2CCOCC2)cc1)C(=O)N1c2ccccc2CC1C` (stereo not given), the IC50 is reported as 8.86 µM (active).
With `CCOC(=O)c1ccc(N/C=C/C(=O)C(C)(C)C)cc1` the IC50 was “inactive”.
For `CCOC(=O)c1ccc(CSc2nnc(-c3ccncc3)n2N)cc1`, the IC50 was “inactive”.
In the case of `COc1cc(/C=N/NC(=O)CNc2n[nH]c(=O)[nH]c2=O)ccc1O`, the IC50 is reported as 2.93 µM (active).
With `Oc1cc(O)cc(/C=C/c2ccc(O)c(O)c2)c1` the IC50 was “inactive”.
With `c1coc(-c2nnc(-c3ccco3)nn2)c1` the IC50 was “inactive”.
With `Cc1nc(-c2ccc(O)c(O)c2)cs1` the IC50 was 6.64 µM (active).
In the case of `CNC(=S)NNC(=O)c1cc(C(C)(C)C)nn1Cc1ccc(F)cc1`, the IC50 is reported as “inactive”.
In the case of `O=c1c2c([N+](=O)[O-])cc([N+](=O)[O-])cc2sn1Cc1ccccc1`, the IC50 is reported as 77.3 µM (active).
In the case of `Cn1c(SCC(=O)c2cc(Cl)c(Cl)s2)nnc1-c1ccco1`, the IC50 is reported as “inactive”.
For `COc1ccc(/C=N/NC(=O)c2cc(O)c(O)c(O)c2)cc1Cn1cc([N+](=O)[O-])cn1`, the IC50 was “inactive”.
In the case of `CCOc1cc(S(=O)(=O)n2nc(C)cc2C)ccc1Br`, the IC50 is reported as “inactive”.
In the case of `CCCCC(CC)CN=C(N)NC(N)=NCCCCCCN=C(N)NC(N)=NCC(CC)CCCC` (stereo not given), the IC50 is reported as “inactive”.
For `Cc1ccc(-c2nnc(Nc3ccc(O)cc3)c3ccccc23)cc1S(=O)(=O)NCCO`, the IC50 was 5.63 µM (active).
With `Cc1ccc(C)c(-c2nc3ccc(N)cc3[nH]2)c1` the IC50 was 4.86 µM (active).
With `NC(=O)Cn1c(=O)n(CCC(=O)NCCSCc2ccccc2)c(=O)c2ccccc21` the IC50 was “inactive”.
In the case of `O=C(COc1cccc(C(F)(F)F)c1)N1CCN(c2ccc(O)cc2)CC1`, the IC50 is reported as 15.1 µM (active).
For `COc1ccc(S(=O)(=O)Nc2ccc(O)c3ccccc23)cc1`, the IC50 was “inactive”.
For `COc1ccc(NC2CCCN(C(=O)c3ccc(C(C)=O)cc3)C2)cc1` (stereo not given), the IC50 was 2.06 µM (active).
For `O=C(O)CCCn1cc(NC(=O)COc2ccccc2[N+](=O)[O-])cn1`, the IC50 was “inactive”.
For `CN(C)c1ccc(NC(=O)CSc2nnc(-c3ccco3)c(-c3ccco3)n2)cc1`, the IC50 was 6.24 µM (active).
In the case of `CCOc1ccc(/C=N/n2nnnc2N)cc1O`, the IC50 is reported as 3.62 µM (active).
For `COc1ccc(-c2nc(O)c3cnccn23)cc1`, the IC50 was 6.67 µM (active).
With `Cc1ccsc1/C=C1/C(=O)NN(c2ccccc2)C1=O` the IC50 was 1.75 µM (active).
With `O=C1ON=C(c2ccccc2)/C1=C\c1ccco1` the IC50 was “inactive”.
For `COc1c(F)c(F)c(C(=O)O)c(Nc2ccc(C)cc2)c1F`, the IC50 was “inactive”.
For `CC1(OC(=O)C2CCCC2)C(=O)C=C2C=C(c3ccsc3)N(Cc3ccco3)C=C2C1=O` (stereo not given), the IC50 was “inactive”.
For `CCCCn1c(-c2cccc3ccccc23)nc2cc3[nH]c(=O)c(C(C)C)nc3cc21`, the IC50 was “inactive”.
With `C=CCn1c(SCC(C)=O)nc2scc(-c3ccco3)c2c1=O` the IC50 was “inactive”.
In the case of `COc1ccc(N2C(=NC(C)=O)SC3CS(=O)(=O)CC32)cc1OC` (stereo not given), the IC50 is reported as “inactive”.
In the case of `O=C(N/N=C(\c1ccccc1)c1cccnc1)c1cc(O)ccc1O`, the IC50 is reported as 3.71 µM (active).
For `CN1CCC(=C(c2ccccc2)c2ccc(Br)cc2)CC1`, the IC50 was “inactive”.
With `COc1cc(/C=N/Nc2ccccn2)ccc1O` the IC50 was 8.27 µM (active).
For `COc1cccc(C2C([N+](=O)[O-])=C(N)Oc3cc(C)oc(=O)c32)c1` (stereo not given), the IC50 was “inactive”.
In the case of `N#C/C(=C\c1ccc(O)c(O)c1)C(=O)NCCCc1ccccc1`, the IC50 is reported as 8.38 µM (active).
With `O=C(N/N=C/c1ccc(OC(=O)c2ccco2)cc1)c1ccc[n+]([O-])c1` the IC50 was 41.7 µM (active).
For `COc1cc(/C=N/NC(=O)c2ccccc2)ccc1O`, the IC50 was 5.63 µM (active).
For `CCOc1cc(C(c2c(C)[nH][nH]c2=O)c2c(C)[nH][nH]c2=O)ccc1OC(=O)c1cccc([N+](=O)[O-])c1`, the IC50 was 28.9 µM (active).
With `COC(=O)CCC(=O)OC1(C)C(=O)C2=COC(c3ccc(OC)cc3)=CC2=C(Br)C1=O` (stereo not given) the IC50 was “inactive”.
In the case of `O=c1cc2oc3cc(O)c(O)cc3c(-c3ccccc3[N+](=O)[O-])c-2cc1O`, the IC50 is reported as 7.23 µM (active).
In the case of `CN(C)c1ccc(NC(=O)CSc2nnc(-c3cnccn3)n2C)cc1`, the IC50 is reported as 7.11 µM (active).
With `Cc1cc2c(Nc3ccc(O)cc3)ncnc2s1` the IC50 was 3.61 µM (active).
With `Cc1csc(NC(=O)NC2(C(F)(F)F)Oc3ccccc3O2)n1` the IC50 was 12 µM (active).
In the case of `CC(C)c1ccc(S(=O)(=O)N2CCN(CCC(=O)Nc3ccc(N(C)C)cc3)CC2)cc1`, the IC50 is reported as 12 µM (active).
In the case of `CC(=O)c1sc2nsc(SCCN3CCOCC3)c2c1N`, the IC50 is reported as 21.3 µM (active).
In the case of `COc1cccc(/C=N/n2c(-c3cc(C)[nH]n3)n[nH]c2=S)c1O`, the IC50 is reported as 13.2 µM (active).
With `COc1cc(/C=N/NC(=O)c2c(-c3ccccc3)noc2C)ccc1O` the IC50 was 4.78 µM (active).
For `O=C(c1ccco1)N1CCN(C(=O)N2CCCC2)CC1`, the IC50 was “inactive”.
With `CCC(C)(C)n1nnnc1C(c1ccc2ncccc2c1)N1CCN(c2ccc(O)cc2)CC1` (stereo not given) the IC50 was 5.17 µM (active).
With `O=C(COc1ccccc1[N+](=O)[O-])N/N=C/c1ccc(O)cc1` the IC50 was 6.73 µM (active).
In the case of `O=C(Nc1ccc(O)cc1)C1CC=CCC1` (stereo not given), the IC50 is reported as 6.87 µM (active).
With `Oc1ccc2ccccc2c1N=Nc1ccccc1F` the IC50 was 7.8 µM (active).
For `COc1cc(/C=N/NC(=O)CCc2c(C)n[nH]c2C)ccc1O`, the IC50 was 4.69 µM (active).
In the case of `CC[C@H](C)[C@H](NC(=O)c1ccccc1)C(=O)Nc1ccc(S(=O)(=O)Nc2cc(C)nc(C)n2)cc1`, the IC50 is reported as “inactive”.
In the case of `CCCn1c(=O)c2ccccc2n2c(=S)[nH]nc12`, the IC50 is reported as 3.07 µM (active).
In the case of `Cc1cc(=O)c2ccccc2s1`, the IC50 is reported as “inactive”.
With `COc1cc(/C=C2/C(=N)N3C(=NC2=O)SN=C3S(=O)(=O)C(C)C)ccc1OS(=O)(=O)c1ccccc1` the IC50 was “inactive”.
With `CCSc1nc2ccccc2n1CC(=O)OC` the IC50 was “inactive”.
For `COc1ccc(NC2SC(=O)N(C)C2=O)cc1` (stereo not given), the IC50 was 91 µM (active).
For `CSc1nc(Cl)cc(Nc2ccc(O)cc2)n1`, the IC50 was 11.3 µM (active).
For `COc1cc(SC)ccc1C(=O)N1CCN(Cc2ccccc2)CC1`, the IC50 was “inactive”.
In the case of `CC(C)=CCc1c(O)c(CC=C(C)C)c2c(c1O)-c1cc(O)c(O)cc1CC2`, the IC50 is reported as “inactive”.
With `CCCNC(=O)c1ccc(CNc2c(N3CCC(C(=O)OCC)CC3)c(=O)c2=O)cc1` the IC50 was “inactive”.
In the case of `C=CCOC(=O)C1=C[C@@H](c2ccc3c(c2)OCO3)C[C@@H](OCCCCO)O1`, the IC50 is reported as “inactive”.
With `CN(C)c1ccc(/C=C/c2cc[n+]([O-])cc2)cc1` the IC50 was 5.15 µM (active).
With `O=C1N/C(=C\c2ccc(O)cc2)C(O)=C1C=NCc1ccccc1` the IC50 was 5.69 µM (active).
With `COc1cc(/C=N/NC(=O)c2nc(C)cc(C)n2)ccc1O` the IC50 was 2.74 µM (active).
With `CCCCn1c(N)c(N(CCOC)C(=O)c2cccc(S(=O)(=O)N(C)c3ccccc3)c2)c(=O)[nH]c1=O` the IC50 was “inactive”.
For `Cc1cc(C)n2nc(C(=O)N/N=C/c3ccc(O)cc3)nc2n1`, the IC50 was 2.32 µM (active).
With `COc1ccc(N2CCN(c3cc(=O)n(Cc4ccc(F)cc4)c(=O)[nH]3)CC2)cc1` the IC50 was “inactive”.
In the case of `OCC1CCCN(C(=S)Nc2ccc(Nc3ccccc3)cc2)C1` (stereo not given), the IC50 is reported as 3.07 µM (active).
With `CCn1c(Cc2ccccc2)nnc1SCC(=O)Nc1ccc(N2CCOCC2)c(Cl)c1` the IC50 was “inactive”.
With `COc1cc(/C=N/Nc2nc3ccccc3[nH]c2=O)ccc1O` the IC50 was 8.65 µM (active).
With `CCS(=O)(=O)C1=NN2C(=N)/C(=C\c3ccc(SCc4ccco4)o3)C(=O)N=C2S1` the IC50 was “inactive”.
With `COc1cc(C(=O)Nc2ccc(N(C)C)cc2)cc(OC)c1OC` the IC50 was 5.06 µM (active).
With `CCN1CCC[C@H]1CNC(=O)c1c(O)c(Cl)cc(Cl)c1OC` the IC50 was “inactive”.
For `CC(/C=C/c1ccc(O)cc1)=N/O`, the IC50 was 3.08 µM (active).
For `COc1cc([C@@H]2Oc3cc(C4Oc5cc(O)cc(O)c5C(=O)[C@H]4O)ccc3O[C@H]2CO)ccc1O` (stereo not given in full), the IC50 was 31.4 µM (active).
In the case of `CC(=O)Nc1cccc(C(=O)OCC(=O)Nc2nnc(-c3ccccc3)o2)c1`, the IC50 is reported as “inactive”.
In the case of `CCN(CC)C(=S)SSC(=S)N(CC)CC`, the IC50 is reported as “inactive”.
For `COc1ccc(C(=O)/C=C(\C)Nc2ccc(NC(C)=O)cc2)cc1`, the IC50 was 17.8 µM (active).
In the case of `O=S(=O)(Nc1cccc(-c2cn3ccsc3n2)c1)c1ccc(F)cc1`, the IC50 is reported as “inactive”.
In the case of `Cc1ccc(/C=c2\sc3nc(-c4ccco4)nn3c2=O)o1`, the IC50 is reported as “inactive”.
In the case of `N#C/C(=C\c1ccc(O)c(O)c1)C(=O)c1ccc(O)c(O)c1`, the IC50 is reported as 3.24 µM (active).
For `COc1cnc(-c2ccccn2)nc1Oc1ccc(Cl)c2ccccc12`, the IC50 was “inactive”.
With `Oc1ccc(NCc2cccs2)cc1` the IC50 was 4.39 µM (active).
For `CCOC(=O)c1c(C)[nH]c(C)c1C(=O)CSc1nc2ccccc2[nH]1`, the IC50 was “inactive”.
For `CNC(=O)CS(=O)CC(=O)Nc1cc(OCCOC)c(Cl)cc1Cl` (stereo not given), the IC50 was “inactive”.
With `CC(=O)Nc1ccc(OC(=O)C(CCS(C)(=O)=O)N2C(=O)c3ccccc3C2=O)cc1` (stereo not given) the IC50 was 7.41 µM (active).
`Cc1cccn2c(CN(C)CCC3CCCCO3)c(C(=O)N3CCCCC3)nc12` (stereo not given) showed an inhibition of 20.9% [at 50 µM].
With `Cc1cccc(N2NC(=O)/C(=C/c3ccc(-c4ccc(Cl)c(C(=O)O)c4)o3)C2=O)c1` the IC50 was 31.9 µM (active).
With `O=S(=O)(c1ccc(NC(=S)N2CCN(c3ccc(O)cc3)CC2)cc1)N1CCOCC1` the IC50 was 4.49 µM (active).
With `CCOC(=O)C1=C(C)N(c2ccccc2)C(=O)/C1=C\c1ccc(O)c(OC)c1` the IC50 was “inactive”.
For `CCOC(=O)Cn1cc(C#N)c(=O)[nH]c1=O`, the IC50 was “inactive”.
For `CCOc1cc(/C=N/Nc2nc(C)cc(=O)[nH]2)ccc1O`, the IC50 was 2.82 µM (active).
For `Cc1nnc(SCc2ccccc2)n1CC1CCCO1` (stereo not given), the IC50 was 70.8 µM (active).
For `CCOc1cc(/C=N/NC(=O)N/N=C/c2ccc(O)c(OCC)c2)ccc1O`, the IC50 was 2.03 µM (active).
